Shown is part of a subset that was picked to be rich in hits.
MARV entry inh: qHTS for inhibitors of binding or entry into cells for Marburg Virus. Marburg virus pseudotyped entry inhibition, cell reporter. Potency, µM (top dose mostly 37.8 µM), for inactives: at the top dose activity change, negative = inhibition, actives largely listed as inhibitors. hit rate 1.8% among 300,000; calls by dose curve; tested in HEK293 cells; further: potency means the concentration at half of the fitted maximal effect; on the % scale 0 is the no-effect control and ±100 the full control effect
Shiga inhibitor: A qHTS for Small Molecule Inhibitors of Shiga Toxin | Vero cells, Shiga toxin protein synthesis inhibition reporter | inhibition, % at 38.7 µM | hit rate 9.2% among 290,000; in the data active means inhibition mostly above about 28%, no sharp cut-off; inactive means mostly below about 43%; further: 0% is about no effect
Lassa entry inh: qHTS for Inhibitors of binding or entry into cells for Lassa Virus. Potency, µM (titrated, usually from 37.9 µM), without a hit: top-dose activity change, negative = inhibition, actives largely listed as inhibitors. Lassa virus pseudotype entry inhibition, cell reporter. hit rate 1.2% among 300,000; calls by dose curve; tested in HEK293 cells; further: potency means the concentration at half of the fitted maximal effect; on the % scale 0 is the no-effect control and ±100 the full control effect; nearly all actives have a fitted effect of over 50% in size
Vaccinia mCherry: qHTS for Stage-Specific Inhibitors of Vaccinia Orthopoxvirus: mCherry Reporter Primary qHTS; hit rate 0.63% among 310,000; Potency, µM (top dose mostly 36.5 µM), for inactives: at the highest dose activity change, negative = inhibition, usual class: inhibitors; Vaccinia virus mCherry reporter infection, fluorescence; calls by dose curve; tested in A549 cells; further: potency means the concentration at half of the fitted maximal effect; on the % scale 0 is the no-effect control and ±100 the full control effect; nearly all actives have a fitted effect of over 35% in size
Cycloheximide cs: Cycloheximide Counterscreen for Small Molecule Inhibitors of Shiga Toxin; cell reporter, cycloheximide protein synthesis inhibition counterscreen; max response, %; hit rate 12% among 300,000; AID 2314, 2010; in the data active means max response mostly above about 13%, no sharp cut-off; inactive means mostly below about 14%; further: read at 38.3 µM for the half of the compounds with a filed dose; 0% is about no effect
VACV Venus inh: qHTS for Stage-Specific Inhibitors of Vaccinia Orthopoxvirus: Venus Reporter Primary qHTS | Vaccinia virus Venus reporter expression, fluorescence | Potency, µM (highest dose often 36.5 µM), for the others: at the top dose activity change, negative = inhibition, most hits filed as inhibitors | hit rate 0.46% among 330,000 | AID 720580, 2013; calls by dose curve; tested in A549 cells; further: potency means the concentration at half of the fitted maximal effect; on the % scale 0 is the no-effect control and ±100 the full control effect; nearly all actives have a fitted effect of over 30% in size
* hit, by the source's call; i = inactive; ? = inconclusive; / = not tested or not shown; [ ] = remark or other dose.

SMILES	MARV entry inh	Shiga inhibitor	Lassa entry inh	Vaccinia mCherry	Cycloheximide cs	VACV Venus inh
COc1ccc(CNC(=O)c2ccc(C(C)C)cc2)cc1	-5%[46.1 µM]	157*	?	i	46*	-15%
Cc1ccc(OCC(=O)c2ccc3c(c2)CCCC3)cc1C	0%	92*	-2%	/	36*	-14%
COc1ccc2c(c1)CCC/C2=N\Nc1nc(C(=O)NN)cs1	6%[46.1 µM]	76*	-6%	?	46*	-18%
O=C(COC(=O)CNC(=O)c1ccccc1)Nc1nc(-c2ccccc2)cs1	?	40	?	-13%	25*	-12%
Cc1cnc(C(=O)OCC(=O)c2csc(N3CCCCC3)n2)cn1	2%	36	8%	/	51*	/
CCN1CCN(Cc2ccc(NC(=O)c3ccc(C)c(NC(=O)c4cncc(-c5cccs5)c4)c3)cc2C(F)(F)F)CC1	/	/	/	?	/	16µM*
O=C(Nc1ccccc1)Nc1ccc2nnsc2c1	-23%	61*	30%	?	36*	?
COc1cc(C(=O)Nc2nccs2)c(Br)c(OC)c1OC	?	-8	-16%	-25%	0	-17%
Cc1cccc(OCCNc2ccc(C(F)(F)F)cc2[N+](=O)[O-])c1	-1%	-5	?	-14%	9.3*	-12%
COc1ccc(O[C@H]2C=C[C@@H](c3ccccc3)O[C@H]2CON=C2c3cc(OC)ccc3O[C@H](c3cccc(OC)c3)[C@H]2O)cc1	?	/	-31%[14.3 µM]	/	/	/
CCOc1ccc(NC(=O)CN2C(=O)C(c3ccc(Cl)cc3)=NC2(C)C)cc1	4%[46.1 µM]	/	1%[46.1 µM]	-7%[7.34 µM]	/	-7%[7.34 µM]
COc1ccc(OCc2nc(N)nc(Nc3cccc(C)c3C)n2)cc1	?	-6	14%	i	-1	-5%
O=C(CN1C(=O)CSc2ccc(S(=O)(=O)N3CCCC3)cc21)NCc1ccc(Cl)cc1	/	/	-5%[46.1 µM]	-4%	/	-10%
Cc1cccc(C(=O)O/N=C2\CCCc3ccccc32)c1	3%	41*	?	/	24*	/
COc1ccc(C(=O)NCCc2nnc3n2CCN(CC2CC=CCC2)CC3)cc1 (centres undefined)	/	/	/	-22%	/	-8%
O=C(c1ccco1)N1CCN(c2ccc(Cl)c(Cl)c2)CC1	23%	/	11%	/	/	/
O=C(Nc1cccc([N+](=O)[O-])c1)N1CCCc2ccccc21	0%[46.1 µM]	74*	10%[46.1 µM]	-13%	48*	-4%
Cc1ccc(CN2COc3ccc4c(-c5ccccc5)cc(=O)oc4c3C2)cc1	-10%[46.1 µM]	/	20%[46.1 µM]	-9%	/	-10%
Cc1cnc(NC(=O)c2ccc3c(c2)C(=O)N(Cc2ccco2)C3=O)s1	2%	3	13%	/	13*	6%
O=c1oc(CCO)cc2ccc(-c3ccc4[nH]ccc4c3)cc12	/	/	/	-14%	/	-26%
CC(C)N1C(=O)S/C(=C\c2ccc(-c3ccc(Cl)c(C(=O)O)c3)o2)C1=O	/	153*	/	/	76*	/
CC(C)COc1ccc(C(=O)N[C@@H](CC(C)C)C(=O)O)cc1	27%	/	/	/	/	/
O=C(CNCc1cccs1)NC12CC3CC(CC(C3)C1)C2	9%	30	16%	-15%	14*	-5%
O=C(Nc1ccccc1CC[N+](=O)[O-])N1CCN(c2ccccc2)CC1	10µM*	-6	-2%	-4%	13	-1%
CC(=O)N(c1ccccc1)c1nnc(-c2cnc(C)cn2)s1	?	68*	1%	-20%	29*	6%
SMILES	MARV entry inh	Shiga inhibitor	Lassa entry inh	Vaccinia mCherry	Cycloheximide cs	VACV Venus inh
OC1OC[C@H](O)[C@@H](O)[C@H]1O (some centres undefined)	/	-7	/	/	-2	/
CSc1ccccc1COC(=O)Nc1ccccc1C	?	36	-24%[46.1 µM]	-14%	29*	2%
Cc1ccn2c(Nc3ccc4c(c3)OCO4)c(-c3ccco3)nc2c1	?	/	-9%[46.1 µM]	-13%	/	-3%
CC(C)(C)c1cc(C(=O)N2CCc3ccccc32)ccn1	?	40*	0%	/	9	/
CCCNC(=O)C1CCN(c2cc(C)nc3c(-c4ccc(OC)c(OC)c4)c(C)nn23)CC1	-7%[46.1 µM]	/	6%[46.1 µM]	-16%	/	-7%
O=c1c2ccccc2nc(SCC2CCCCO2)n1-c1ccccc1 (centres undefined)	-1%	17	?	i	1	-12%
CCCCOC(=O)c1ccc(N)cc1	4%	63*	4%	-1%	15*	-12%
CN(C)c1ccc(C2(c3ccc(N(C)C)cc3)OC(=O)c3cc(N)ccc32)cc1	?	-7	-1%[46.1 µM]	?	-4	-16%
Cc1cc(NC(=O)c2noc3c2CCCC3)no1	13%	31*	-46%[14.3 µM]	-8%	22*	-5%
Cc1cnc2ccccc2c1C	/	/	/	-14%	/	-4%
COc1ccccc1C(=O)n1nc(-c2ccco2)nc1NCc1ccc(Cl)cc1	6%[46.1 µM]	/	?	-15%	/	-7%
COc1ccc(-c2nnc(SCC(=O)N3CCCC(C)C3)o2)c(OC)c1 (centres undefined)	-3%	22	0%	i	-1	-15%
O=C(CNC(=O)c1cccs1)c1ccc(Br)cc1	-29%[46.1 µM]	109*	?	26%	39*	0%
O=C(CN(c1cccc(C(F)(F)F)c1)S(=O)(=O)c1ccc(Cl)c([N+](=O)[O-])c1)NCc1ccccc1	23µM*	17	?	-12%	-3	-13%
CN(CCc1ccccc1)C(=O)c1cc(COc2cccc(C(F)(F)F)c2)on1	/	60*	/	/	23*	/
Nc1ccccc1C#CC(=O)c1ccccc1	/	-2	/	?	-1	22µM*
COC(=O)C1CCCCN1Cc1ccc2c(c1)CN(C(=O)c1ccc(F)cc1)CCO2 (centres undefined)	/	/	/	-6%	/	-1%
CC(C)Sc1sc(C(=O)O)c(-c2ccc(Cl)cc2)c1C#N	3%	-6	-1%	-17%	-1	-2%
Cc1ccc(/C=C/C(=O)N2CCC(c3nc4ccccc4o3)CC2)cc1	-1%[46.1 µM]	/	7%[46.1 µM]	1%	/	-5%
Cc1ccc(C(C)NC(=O)c2cc3cc(Br)ccc3oc2=N)cc1 (centres undefined)	-12%	-24	-8%	-12%	-1	-12%
O=C(N/N=C/c1ccccn1)c1cc(-c2ccccc2Cl)n[nH]1	/	95*	/	/	35*	/
CCn1c(NC(=S)Nc2ccccc2)nc2ccccc21	0%	53*	3%	/	29*	/
CCCNC(=O)c1cc(-c2ccc3c(c2)OCO3)on1	?	86*	?	-3%	31*	-13%
CCOc1ccc(CCNC(=O)Cc2ccc(NC(=O)C3=C(C)OCCS3)cc2)cc1	/	47*	/	/	21	/
COc1cc(Nc2nc3ccccc3c3nnc(C)n23)cc(OC)c1	/	/	-5%[46.1 µM]	0%	/	-14%
c1ccc(OCCNc2ccn3nc(-c4ccco4)cc3n2)cc1	/	/	/	14%	/	-6%
Cc1cc(NCCNC2=CC(=O)CCC2)nc2ccccc12	-7%	7	21%	-4%	-4	-2%
